Hits are enriched below; roughly 11% of the tested compounds scored in any of these assays.
VACV Venus inh = inhibitors of vaccinia virus (Venus reporter) | Vaccinia virus Venus reporter expression, fluorescence | 330,000 tested, 0.46% active | Potency, µM (highest dose often 36.5 µM), inactives show at the highest dose activity change, negative = inhibition, most hits filed as inhibitors; calls by dose curve; tested in A549 cells; also: % is scaled to controls: 0 for no effect and ±100 for the full control effect; nearly all actives have a fitted effect of over 30% in size
NS1 function inh = influenza NS1 inhibition. Potency, µM (top dose mostly 46.1 µM), for inactives: at the highest dose activity, positive = more growth. 270,000 tested, 0.4% active. AID 2326; calls by dose curve; also: actives are rising curves; nearly all actives have a fitted effect of over 50% in size
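Growth recovery, yeast-based: influenza A NS1 expressed in S. cerevisiae causes slow growth, and suppressors are detected by OD600. The parent strain without NS1 is used as positive control.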
Pf growth 48h = inhibits P. falciparum growth in the first generation, 48 h; P. falciparum luciferase growth in erythrocytes, 48 h; AID 504832; 310,000 tested, 5.9% active; Potency, µM (titrated, usually from 28.7 µM), for inactives: at the top dose activity change, negative = inhibition, actives largely listed as inhibitors; also: % is scaled to controls: 0 for no effect and ±100 for the full control effect
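In quantitative HTS format, infected erythrocytes bearing luciferase-reporter parasites were treated for a single generation at 37 C. Luminescence after adding detection reagent served as the growth measure.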
VACV mCherry inh = vaccinia inhibition (mCherry reporter); Vaccinia virus mCherry reporter infection, fluorescence; Potency, µM (top dose mostly 36.5 µM), for the others: at the top dose activity change, negative = inhibition, hits mostly inhibitors; 310,000 tested, 0.63% active; AID 720579; calls by dose curve; tested in A549 cells; also: % is scaled to controls: 0 for no effect and ±100 for the full control effect; nearly all actives have a fitted effect of over 35% in size
Pf growth 96h = P. falciparum growth inhibition at 96 hours; P. falciparum luciferase reporter growth, 96 h; Potency, µM (highest dose often 28.7 µM), for inactives: top-dose activity change, negative = inhibition, hits mostly inhibitors; 320,000 tested, 6.9% active; also: % is scaled to controls: 0 for no effect and ±100 for the full control effect
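Plates of compound plus infected erythrocytes (2% hematocrit, 0.05% parasitemia final) incubate 96 hours, 37 C, 5% CO2. Detection reagent added; reduced luminescence from the parasites' luciferase reporter flags inhibition.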
HCV inhibitor = blocks hepatitis C virus; Huh7.5.1 HCVcc-Cre infection, luciferase reporter, 44 h; Potency, µM (doses to about 41.8 µM), inactives show at the highest dose activity change, negative = inhibition, actives largely listed as inhibitors; 340,000 tested, 3.4% active; AID 651820; also: % is scaled to controls: 0 for no effect and ±100 for the full control effect
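HCVcc-Cre virus at an moi near 0.5 was added right after compound to cells cultured 4 h from seeding (1,000 cells/well). Luciferase activity was determined 44 h later, 15 min after substrate addition at RT.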
An asterisk follows results filed as active; i = inactive; u = inconclusive; x = no result shown. Unless noted, calls follow the shape of the dose curve; as a rule, active = well fitted inhibition curve with a large enough effect; inconclusive = small, poorly fitted or top-dose-only effect, or another doubt; inactive = no such curve, though single readings can be large or run the other way. Potency is read from the fitted curve at half-maximal effect.

SMILES | VACV Venus inh | NS1 function inh | Pf growth 48h | VACV mCherry inh | Pf growth 96h | HCV inhibitor
CCOC(=O)C1(CC2CC2)CCN(Cc2ccc(C(=O)OC)cc2)CC1 | x | -1.3% | 9.28µM* | x | -18.8% | 3.5%
Cc1ccc(-n2c(O)c(/C=N/NC(=O)C3COc4ccccc4O3)c3ccccc3c2=O)cc1 (stereo not drawn) | -17.5% | u | -1.8% | -25.1% | 21.7% | 16.4%
O=C(NCCn1c(C(F)(F)F)nc2ccccc21)[C@H]1CCCN1c1nc(CN2CCCCC2)cs1 | -6.4% | 3.9% | 6.5% | u | u | 11.1%
CCOc1ccc(NC(=O)Nc2ccccc2C(N)=O)cc1 | -18.6% | -1.3% | 12.3% | i | 3.8% | -4.8%
OC(c1ccc(F)cc1)C(c1ccccc1)N1CCOCC1 (stereo not drawn) | -9.5% | 4.7% | 3.8% | -1.0% | 1.85µM* | -1.2%
Cc1ccc(C(=O)CC2C(=O)N(c3ccccc3)C(=S)N2c2ccccc2)cc1 (stereo not drawn) | -14.5% | u | u | -11.2% | 3.3% | -15.0%
COc1ccc(C(C)=O)cc1CS(=O)(=O)CC(=O)NCCc1c[nH]c2ccccc12 | x | x | 5.22µM* | x | 10.4µM* | 12.6%
O=C1C2CCCCC2C(=O)N1c1nccs1 (stereo not drawn) | 6.2% | 12.3% | 1.4% | i | u | 4.6%
N#CC1=C2SC=C(c3ccc(Br)cc3)N2CCCC1=O | -24.7% | x | 155.3% | -9.8% | 244.3% | 11.2µM*
O=C(O)c1ccc(N/N=C/c2cc3c(cc2[N+](=O)[O-])OCO3)cc1 | -14.2% | x | 395.2% | -20.6% | 73.8% | 19.5%
Cc1ccccc1OCCCCc1c(C)n[nH]c1C | -27.3% | -100.8% | -15.2% | -24.9% | 48.8% | x
CCOc1cc(C(=O)NC(C)CC)cc(OCC)c1OCC (stereo not drawn) | -15.8% | -0.7% | -0.1% | x | -4.1% | 4.9%
COC(=O)c1ccccc1NC(=O)c1nn(-c2ccc(OC)cc2)c(=O)c2c1c1ccccc1n2C | -2.1% | x | x | -11.2% | x | x
COc1cc(C(=O)NCCSc2ccc(Cl)cc2)cc(OC)c1OC | x | -7.9% | u | x | u | u
Cc1cc(N2CCN(c3ccccn3)CC2)n2cc(-c3ccccc3)nc2n1 | x | -14.2% | 13.1µM* | x | 6.57µM* | 8.9%
COc1ccc2c(c1)CCN=C2Cc1ccc(OC)c(OC)c1 | -8.2% | 7.4% | u | -21.7% | 13.1µM* | u
Cc1cccc(/C(N)=N/OC(=O)N2CCOCC2)c1 | u | -2.1% | u | u | 2.62µM* | u
O=C(Nc1ccc(N2CCOCC2)c(S(=O)(=O)Nc2ccccc2Cl)c1)c1ccc(F)cc1 | -21.3% | x | x | -12.2% | x | 10µM*
CN1CCC(Nc2ncc3ncnc(Nc4ccc(F)c(Cl)c4)c3n2)CC1 | x | x | 1.69µM* | x | 3.38µM* | x
O=S(=O)(c1cccc(S(=O)(=O)N2CCC(Cc3ccccc3)CC2)c1)N1CCOCC1 | -9.3% | 11.4% | -28.4% | -14.3% | u | -15.0%
N#Cc1sc2nc(C3CC3)cc(-c3ccccc3)c2c1N | -1.8% | -8.7% | 15.1% | -2.0% | 8.7% | u
CCOC(=O)C1=C(C)N=c2s/c(=C\c3cccn3C)c(=O)n2C1c1cccc(OC)c1OC (stereo not drawn) | 1.5% | -42.5% | 2.08µM* | x | u | 11.2%
CC1CCN(S(=O)(=O)c2ccc(NC(=O)Cc3ccc(S(=O)(=O)N4CCOCC4)s3)cc2)CC1 | -21.9% | x | -21.4% | u | u | u
CCOc1ccccc1NC(=O)c1c(NC(=O)c2cccc(C)c2)sc2c1CCCC2 | -0.9% | x | x | -13.2% | x | x
COCCNc1nc(-c2ccccc2)nc2ccccc12 | -13.6% | -0.2% | 29.9% | i | -6.1% | u
SMILES | VACV Venus inh | NS1 function inh | Pf growth 48h | VACV mCherry inh | Pf growth 96h | HCV inhibitor
Cc1ccc(S(=O)(=O)N2[C@@H](c3ccc(C(C)(C)C)cc3)C(C(=O)O)=CC[C@H]2c2ccc(Cl)cc2)cc1 | -26.6% | x | x | -3.4% | x | -29.1%
COc1ccc(-c2nc(CSCC(=O)NCC3CCCO3)c(C)o2)cc1OC (stereo not drawn) | x | -4.9% | 58.2% | x | 14.7µM* | 4.6%
COc1cc(C(=O)Nc2ccc(Oc3ncnc4sc(-c5ccccc5)cc34)cc2)cc(OC)c1OC | -4.2% | 3.6% | -11.5% | -4.6% | -5.2% | 0.9%
Cc1cc(NC(=O)C2CCCCC2C(=O)O)ccc1NC(=O)c1ccccc1 (stereo not drawn) | -15.9% | -6.2% | 9.7% | -13.5% | -1.9% | 2.4%
CC(C)CCNC(=O)c1cc(C(=O)c2cc(F)ccc2O)cn(CCC(C)C)c1=O | -1.8% | x | 1.47µM* | -1.7% | u | u
N#Cc1sc2nc(-c3ccccc3)cc(-c3ccco3)c2c1N | -1.9% | -53.7% | u | -6.7% | 6.4% | 12.6µM*
COc1ccc(CCNC(=O)C(=O)NCC2CCCN2S(=O)(=O)c2ccccc2)cc1 (stereo not drawn) | -11.4% | x | -38.1% | i | 11.7µM* | u
Oc1ccc(/C=N/Nc2cccc(Cl)n2)c(O)c1 | x | -58.8% | 137.7% | x | -62.7% | 1.5%
C#CCOCCOCCOCCNc1nc(N2CCN(C(=O)CCCCCCCCCCNC(=O)[C@H]([C@@H](C)CC)n3cc(CCCCCN)nn3)CC2)nc(N2CCN(C(=O)CCCCCCCCCCNC(=O)[C@@H]([C@H](C)CC)n3cc(CCCCCN)nn3)CC2)n1 | x | x | 3.29µM* | x | u | -9.7%
C=CCn1cc(/C=C2/NC(=O)NC2=O)c2ccccc21 | -10.9% | -4.3% | 16.6% | -1.8% | 11.1% | -24.6%
Cc1ccc(NC(=O)c2ccc(NS(=O)(=O)c3cccc4cccnc34)cc2)cc1 | -27.3% | -2.1% | -22.9% | u | 9.3% | 10µM*
O=C(CNC(=O)c1cn2ccccc2n1)Nc1ccc(F)c(F)c1 | -0.5% | x | 91.6% | -14.5% | 146.2% | 8.1%
N#C/C(=C\c1c[nH]c2ccccc12)C(=O)NC1CC1 | -10.1% | -17.1% | 166.3% | -10.5% | 12.3% | u
O=c1[nH]c(=O)n([C@H]2C[C@@H](O)[C@@H](CO)O2)cc1F | 14.1µM* | x | x | 3.55µM* | x | x
COc1ccc(-c2cc(-c3nnc(COC(=O)C4CC4)o3)c3ccccc3n2)cc1OC | -18.7% | 12.7% | u | -23.5% | u | u
CN1C(=O)COc2c(C(=O)NC3CN4CCC3CC4)cc(Cl)cc21 (stereo not drawn) | x | x | 4.8% | x | 4.78µM* | x
COc1ccccc1N1CCN(C(=O)c2nn(-c3ccccc3OC)c(=O)c3ccccc23)CC1 | -6.9% | -10.4% | 9.28µM* | x | u | -8.3%
COC(=O)C1=C(c2ccc(Cl)c(C(F)(F)F)c2)C[C@@H]2CC[C@H]1N2C(=O)N1CCC(O)(c2ccc(Cl)cc2)CC1 | u | x | x | -20.5% | x | 10µM*
CCCCc1ccc(NC(=O)CSC2=NN3CCCC(=O)N=C3S2)cc1 | -3.9% | -7.0% | -3.8% | 13.4% | 2.08µM* | 11.2µM*
O=Cc1ccc(CS)cc1 | -10.4% | x | x | 20.8% | x | x
CN(C)c1nc(N)nc(N(c2ccccc2)c2ccccc2)n1 | -7.8% | -21.5% | -9.9% | i | 31.0% | -0.7%
CCCNC(=O)CS(=O)(=O)c1ccccc1 | -2.1% | -6.1% | 53.7% | i | 100.6% | 7.9%
COc1ccc([N+](=O)[O-])c(O)c1C(C)=O | -2.5% | x | x | i | x | -3.7%
Cc1c(N=Cc2c(O)n(Cc3ccco3)c(=O)[nH]c2=O)c(=O)n(-c2ccccc2)n1C | -10.6% | 8.0% | 8.7% | x | u | -1.9%
O=C(NCCC1=CCCCC1)c1c(O)nc2sccn2c1=O | -15.0% | x | 11.7µM* | -14.5% | u | u
